Laboratory results taken from PubChem BioAssay (NCI).
This is part of a sample that, as a whole, favours compounds with a hit. Of some 79,000 tested, about 15% had one in any assay. Activity calls are given as the source filed them. Rule as the data show it: active = growth inhibition above about 70%; inactive = the rest.

Tests used:
[1] = NCI Yeast Anticancer Drug Screen. Data for the rad52 strain (AID 147);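 also: 0% = growth of vehicle-treated control cultures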; settings: S. cerevisiae rad52 mutant growth inhibition, hits give high values
Outline: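 Read-out: growth inhibition versus vehicle-treated controls. Cells were a DNA repair-deficient yeast strain treated with compounds.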

[2] = NCI Yeast Anticancer Drug Screen. Data for the wt1 strain (AID 149);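 also: 0% = growth of vehicle-treated wt1 cultures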; settings: S. cerevisiae wt1 strain (SPY 50644) growth inhibition, hits give high values
Outline: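 wt1 yeast, compound-treated; % growth inhibition vs vehicle control.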

[3] = NCI Yeast Anticancer Drug Screen. Data for the rad50EPP+ strain (AID 151);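 also: 0% = growth of vehicle-treated control cultures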; settings: S. cerevisiae rad50 mutant strain, hits give high values
Outline: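 Growth inhibition read against vehicle controls in rad50EPP+ yeast, a strain altered in DNA damage repair, after compound exposure.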

[4] = NCI Yeast Anticancer Drug Screen. Data for the mgt1 strain (AID 153); settings: S. cerevisiae mgt1 mutant growth inhibition, hits give high values
Outline: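 mgt1 yeast grown with test compound; read-out is growth inhibition versus vehicle-treated cultures.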

[5] = NCI Yeast Anticancer Drug Screen. Data for the rad50 strain (AID 155);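 also: 0% = growth of vehicle-only cultures of the same strain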; settings: S. cerevisiae rad50 strain growth inhibition, hits give high values
Outline: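 Genetically altered yeast (DNA repair pathway); compound treatment; growth inhibition vs vehicle ctrl.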

[6] = NCI Yeast Anticancer Drug Screen. Data for the mec2-1 strain (AID 157); settings: S. cerevisiae mec2-1 strain, hits give high values
Outline: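 Yeast mec2-1 mutant treated with compound. Readout: growth inhibition vs vehicle controls.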

[7] = NCI Yeast Anticancer Drug Screen. Data for the rad14 strain (AID 159);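 also: 0% = growth of vehicle-treated control cultures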; settings: S. cerevisiae rad14 strain growth inhibition, hits give high values
Outline: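 Test compounds were applied to a repair-deficient yeast strain. Its growth was then compared with that of cultures given vehicle alone, and inhibition was expressed relative to those controls.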

[8] = NCI Yeast Anticancer Drug Screen. Data for the sgs1 mgt1 strain (AID 161);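 also: 0% = growth of cultures given vehicle only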; settings: S. cerevisiae sgs1 mgt1 strain, hits give high values
Outline: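 Inhibition of yeast growth, normalised to vehicle-treated controls, is reported for a strain bearing genetic alterations in DNA damage repair.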

[9] = NCI Yeast Anticancer Drug Screen. Data for the CLN2oe strain (AID 163);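 also: 0% = growth of vehicle-only control cultures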; settings: S. cerevisiae CLN2oe strain, hits give high values
Outline: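 Read-out: yeast growth inhibition, expressed relative to vehicle-only controls. The strain bears an engineered cell-cycle alteration.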

[10] = NCI Yeast Anticancer Drug Screen. Data for the cln2 rad14 strain (AID 165);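 also: 0% = growth equal to vehicle treated cultures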; settings: S. cerevisiae cln2 rad14 strain, hits give high values
Outline: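 cln2 rad14 yeast strain; compound exposure; growth inhibition read vs vehicle controls.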

[11] = NCI Yeast Anticancer Drug Screen. Data for the bub3 strain (AID 167); settings: S. cerevisiae bub3 mutant strain, hits give high values
Outline: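 Yeast carrying a defined mutation is treated with each compound, and growth is compared with that of vehicle-exposed cells to give inhibition.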

[12] = NCI Yeast Anticancer Drug Screen. Data for the mlh1 strain (AID 171);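 also: 0% = growth of vehicle-treated control cultures of the same strain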; settings: S. cerevisiae mlh1 strain growth inhibition, hits give high values
Outline: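 Read-out: growth inhibition versus vehicle controls. Strain: engineered yeast with a defined DNA repair or cell cycle defect, compound-treated.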

[13] = NCI Yeast Anticancer Drug Screen. Data for the sgs1 strain (AID 173);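 also: 0% = growth of vehicle-only control cultures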; settings: S. cerevisiae sgs1 mutant, hits give high values
Outline: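 Read-out: yeast growth inhibition relative to vehicle controls, following compound exposure of a strain with a defined DNA repair/cell cycle alteration.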

[14] = NCI Yeast Anticancer Drug Screen. Data for the rad18 strain (AID 177); settings: S. cerevisiae rad18 mutant growth inhibition, hits give high values
Outline: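 Readout: growth inhibition vs vehicle controls. Cells: genetically altered yeast strain, DNA repair defect.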

[15] = NCI Yeast Anticancer Drug Screen. Data for the wt2 strain (AID 169);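 also: 0% = growth of vehicle-treated yeast cultures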; settings: S. cerevisiae wt2 strain growth inhibition, hits give high values
Outline: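 Read-out: growth inhibition versus vehicle-treated control cultures after compound exposure of the yeast strain.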

[16] = at 5.0 µM (retest, dose inferred, filed as 0.5)
[17] = at 50.0 µM (retest, dose inferred, filed as 5.0)

Measured: growth inhibition

CCCCCCCCC/C=C/C=C/C(=O)NCC(=O)NC1C(O)C(O)C(Nc2ncnc3nc[nH]c23)OC1C(O)CO (stereo not given)
inactive: [1]; at 1.2 µM -19% | [1]; at 3.7 µM 11% | [1]; at 11.0 µM 10% | [1]; at 33.0 µM 69% | [1]; at 100.0 µM 67% | [2]; at 1.2 µM -41% | [2]; at 3.7 µM -23% | [2]; at 11.0 µM -27% | [2]; at 33.0 µM 33% | [2]; at 100.0 µM 20% | [3]; at 1.2 µM -19% | [3]; at 3.7 µM -17% | [3]; at 11.0 µM -15% | [3]; at 33.0 µM -36% | [3]; at 100.0 µM -48% | [4]; at 1.2 µM -33% | [4]; at 3.7 µM -22% | [4]; at 11.0 µM -14% | [4]; at 33.0 µM 43% | [4]; at 100.0 µM 39% | [5]; at 1.2 µM -53% | [5]; at 3.7 µM -47% | [5]; [16] 47% | [5]; at 11.0 µM -52% | [5]; at 33.0 µM -75% | [5]; at 50.0 µM 16.9% | [5]; at 100.0 µM -24% | [6]; at 1.2 µM -61% | [6]; at 3.7 µM -30% | [6]; [16] 9% | [6]; at 11.0 µM 14% | [6]; at 33.0 µM -11% | [6]; [17] 43% | [6]; at 50.0 µM 6.95% | [6]; at 100.0 µM -27% | [7]; at 1.2 µM -17% | [7]; at 3.7 µM -5% | [7]; at 11.0 µM -8% | [7]; at 33.0 µM 8% | [7]; at 100.0 µM 51% | [8]; [16] 2% | [8]; [17] -55% | [8]; at 50.0 µM 69.2% | [9]; at 1.2 µM 4% | [9]; at 3.7 µM 8% | [9]; at 11.0 µM 11% | [9]; at 33.0 µM 18% | [9]; at 100.0 µM -11% | [10]; [16] -1% | [10]; [17] -13% | [10]; at 50.0 µM 10.8% | [11]; at 1.2 µM -64% | [11]; at 3.7 µM -38% | [11]; [16] 5% | [11]; at 11.0 µM -58% | [11]; at 33.0 µM 5% | [11]; [17] -16% | [11]; at 50.0 µM 24.9% | [11]; at 100.0 µM 3% | [12]; at 1.2 µM -44% | [12]; at 3.7 µM -38% | [12]; at 11.0 µM -50% | [12]; at 33.0 µM 18% | [12]; at 100.0 µM -29% | [13]; at 1.2 µM -21% | [13]; at 3.7 µM 8% | [13]; at 11.0 µM 14% | [13]; at 33.0 µM 65% | [13]; at 100.0 µM 59% | [14]; at 1.2 µM -7% | [14]; at 3.7 µM 7% | [14]; at 11.0 µM 21% | [14]; at 33.0 µM 53% | [14]; at 100.0 µM 48%
active: [5]; [17] 83%

CC(=O)Oc1ccc2c(c1)Cc1cc(N=C3C=CC(=O)O3)ccc1-2
active: [1]; at 11.0 µM 98% | [1]; at 33.0 µM 98% | [1]; at 100.0 µM 94% | [2]; at 11.0 µM 96% | [2]; at 33.0 µM 99% | [2]; at 100.0 µM 96% | [3]; at 1.2 µM 78% | [3]; at 3.7 µM 96% | [3]; at 11.0 µM 99% | [3]; at 33.0 µM 98% | [3]; at 100.0 µM 93% | [4]; at 11.0 µM 99% | [4]; at 33.0 µM 99% | [4]; at 100.0 µM 96% | [5]; at 11.0 µM 97% | [5]; at 33.0 µM 98% | [5]; [17] 99% | [5]; at 50.0 µM 99.5% | [5]; at 100.0 µM 92% | [6]; [16] 72% | [6]; at 11.0 µM 98% | [6]; at 33.0 µM 99% | [6]; [17] 99% | [6]; at 50.0 µM 99.4% | [6]; at 100.0 µM 96% | [8]; [17] 99% | [8]; at 50.0 µM 99.6% | [9]; at 11.0 µM 94% | [9]; at 33.0 µM 99% | [9]; at 100.0 µM 95% | [10]; [17] 99% | [10]; at 50.0 µM 98.8% | [11]; at 11.0 µM 95% | [11]; at 33.0 µM 98% | [11]; [17] 98% | [11]; at 50.0 µM 99.7% | [11]; at 100.0 µM 95% | [15]; at 11.0 µM 99% | [15]; at 33.0 µM 99% | [15]; at 100.0 µM 96%
inactive: [1]; at 1.2 µM 14% | [1]; at 3.7 µM 41% | [2]; at 1.2 µM 2% | [2]; at 3.7 µM 24% | [4]; at 1.2 µM 9% | [4]; at 3.7 µM 36% | [5]; at 1.2 µM 9% | [5]; at 3.7 µM 55% | [5]; [16] 43% | [6]; at 1.2 µM 15% | [6]; at 3.7 µM 37% | [8]; [16] 64% | [9]; at 1.2 µM 2% | [9]; at 3.7 µM 23% | [10]; [16] 19% | [11]; at 1.2 µM -8% | [11]; at 3.7 µM 13% | [11]; [16] 31% | [15]; at 1.2 µM 3% | [15]; at 3.7 µM 36%
